Where “and” joins values, the source holds several entries; their conditions need not be identical. Equal values may be shown once. Screen size: about 5,500 compounds; about 2,000 (36%) were called active. Inconclusive results (about 18%) are left out. Cut-off read from the data, not from the text of the source: active = normalized growth mostly below about 0.91 (no sharp cut-off); inconclusive = no clear call, values can overlap the other calls; inactive = mostly above about 0.92. The list shows a part of the results.
Assay: chemical genetic growth profiling, strain panel (AID 1159580);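 note: tested at 20 µM; growth read once vehicle control cultures reached saturation at 30 °C; 1 = growth at the plate median or of vehicle wells; lower values mean less growth of the strain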
Details: growth OD

Measured: normalized growth

CCCCC1(COC(=O)CCC(=O)O)C(=O)N(c2ccccc2)N(c2ccccc2)C1=O
inactive: S. cerevisiae deletion strains, locus YBR021W, strain FUR4, hits give low values 1 | S. cerevisiae deletion strains, locus YBR229C, strain ROT2, hits give low values 1 | S. cerevisiae deletion strains, locus YCL029C, strain bik1, hits give low values 1.02 | S. cerevisiae deletion strains, locus YDL035C, strain GPR1, hits give low values 1.01 | S. cerevisiae deletion strains, locus YDL074C, strain BRE1, hits give low values 0.993 | S. cerevisiae deletion strains, locus YDL101C, strain DUN1, hits give low values 1 | S. cerevisiae deletion strains, locus YDL134C, strain PPH21, hits give low values 1.01 | S. cerevisiae deletion strains, locus YDL185W, strain tfp1, hits give low values 1.01 | S. cerevisiae deletion strains, locus YDL192W, strain arf1, hits give low values 1.01 | S. cerevisiae deletion strains, locus YDR101C, strain arx1, hits give low values 1.01 | S. cerevisiae deletion strains, locus YDR150W, strain NUM1, hits give low values 0.992 | S. cerevisiae deletion strains, locus YDR162C, strain NBP2, hits give low values 0.995 | S. cerevisiae deletion strains, locus YDR318W, strain mcm21, hits give low values 1 | S. cerevisiae deletion strains, locus YDR388W, hits give low values 1.01 | S. cerevisiae deletion strains, locus YDR502C, strain sam2, hits give low values 1.01 | S. cerevisiae deletion strains, locus YEL061C, strain CIN8, hits give low values 1 | S. cerevisiae deletion strains, locus YER110C, hits give low values 1.02 | S. cerevisiae deletion strains, locus YER155C, strain BEM2, hits give low values 1 | S. cerevisiae deletion strains, locus YER167W, strain BCK2, hits give low values 1 | S. cerevisiae deletion strains, locus YGL078C, strain dbp3, hits give low values 0.996 | S. cerevisiae deletion strains, locus YGL086W, strain mad1, hits give low values 1 | S. cerevisiae deletion strains, locus YGL248W, strain PDE1, hits give low values 1.01 | S. cerevisiae deletion strains, locus YGR135W, strain pre9, hits give low values 1.02 | S. cerevisiae deletion strains, locus YGR252W, strain gcn5, hits give low values 1.06 | S. cerevisiae deletion strains, locus YHR030C, strain SLT2, hits give low values 1 and 1.05 | S. cerevisiae deletion strains, locus YHR079C, strain IRE1 (second series), hits give low values 1.01 | S. cerevisiae deletion strains, locus YHR079C, strain IRE1, hits give low values 1.04 | S. cerevisiae deletion strains, locus YHR094C, strain hxt1, hits give low values 1.01 | S. cerevisiae deletion strains, locus YHR129C, strain ARP1, hits give low values 1 | S. cerevisiae deletion strains, locus YHR200W, strain rpn10, hits give low values 1.01 | S. cerevisiae deletion strains, locus YIL066C, strain RNR3, hits give low values 1.01 | S. cerevisiae deletion strains, locus YIL073C, strain SPO22, hits give low values 1.09 | S. cerevisiae deletion strains, locus YIL125W, strain kgd1, hits give low values 0.991 | S. cerevisiae deletion strains, locus YIR030C, strain dcg1, hits give low values 1.01 | S. cerevisiae deletion strains, locus YJL095W, strain BCK1, hits give low values 1.01 and 1.05 | S. cerevisiae deletion strains, locus YJL134W, strain LCB3, hits give low values 0.996 | S. cerevisiae deletion strains, locus YJL168C, strain set2, hits give low values 1 | S. cerevisiae deletion strains, locus YJL187C, strain SWE1 (second series), hits give low values 1.01 | S. cerevisiae deletion strains, locus YJR043C, strain POL32, hits give low values 0.989 | S. cerevisiae deletion strains, locus YJR066W, strain TOR1, hits give low values 0.967 | S. cerevisiae deletion strains, locus YJR075W, strain HOC1, hits give low values 1.01 | S. cerevisiae deletion strains, locus YKL009W, strain mrt4, hits give low values 1.03 | S. cerevisiae deletion strains, locus YKL068W, hits give low values 1 | S. cerevisiae deletion strains, locus YKL085W, strain MDH1 (second series), hits give low values 0.972 | S. cerevisiae deletion strains, locus YKL085W, strain MDH1, hits give low values 0.972 | S. cerevisiae deletion strains, locus YKL190W, strain CNB1, hits give low values 0.993 | S. cerevisiae deletion strains, locus YKR001C, strain vps1, hits give low values 1.01 | S. cerevisiae deletion strains, locus YLR039C, strain RIC1, hits give low values 0.912 | S. cerevisiae deletion strains, locus YLR058C, strain SHM2, hits give low values 1 | S. cerevisiae deletion strains, locus YLR102C, strain apc9, hits give low values 1 | S. cerevisiae deletion strains, locus YLR113W, strain HOG1, hits give low values 0.952 | S. cerevisiae deletion strains, locus YLR262C, strain YPT6, hits give low values 0.913 | S. cerevisiae deletion strains, locus YLR268W, strain sec22, hits give low values 1.02 | S. cerevisiae deletion strains, locus YLR330W, strain CHS5, hits give low values 0.993 | S. cerevisiae deletion strains, locus YLR342W, strain FKS1 (second series), hits give low values 0.993 | S. cerevisiae deletion strains, locus YLR371W, strain rom2, hits give low values 1.01 | S. cerevisiae deletion strains, locus YLR418C, strain cdc73, hits give low values 1.03 | S. cerevisiae deletion strains, locus YML016C, strain PPZ1, hits give low values 1 | S. cerevisiae deletion strains, locus YML032C, strain rad52, hits give low values 1 | S. cerevisiae deletion strains, locus YML124C, strain tub3, hits give low values 1.01 | S. cerevisiae deletion strains, locus YMR078C, strain ctf18, hits give low values 1 | S. cerevisiae deletion strains, locus YMR223W, strain ubp8, hits give low values 1.01 | S. cerevisiae deletion strains, locus YMR263W, strain SAP30, hits give low values 0.998 | S. cerevisiae deletion strains, locus YMR307W, strain GAS1, hits give low values 1.05 | S. cerevisiae deletion strains, locus YNL067W, strain RPL9B, hits give low values 0.998 | S. cerevisiae deletion strains, locus YNL128W, strain TEP1, hits give low values 1.02 | S. cerevisiae deletion strains, locus YNL183C, strain NPR1, hits give low values 0.945 | S. cerevisiae deletion strains, locus YNL233W, strain BNI4, hits give low values 1 | S. cerevisiae deletion strains, locus YNL250W, strain rad50, hits give low values 1 | S. cerevisiae deletion strains, locus YNL271C, strain bni1, hits give low values 1.01 | S. cerevisiae deletion strains, locus YNL298W, strain CLA4, hits give low values 1.01 | S. cerevisiae deletion strains, locus YNL307C, strain MCK1, hits give low values 1.02 | S. cerevisiae deletion strains, locus YNL322C, strain KRE1, hits give low values 0.997 | S. cerevisiae deletion strains, locus YNR052C, strain pop2, hits give low values 1.01 | S. cerevisiae deletion strains, locus YOL006C, strain TOP1, hits give low values 0.991 | S. cerevisiae deletion strains, locus YOL012C, strain htz1 1.51 | S. cerevisiae deletion strains, locus YOL147C, strain pex11, hits give low values 1.01 | S. cerevisiae deletion strains, locus YOR061W, strain CKA2, hits give low values 1 | S. cerevisiae deletion strains, locus YOR069W, strain VPS5, hits give low values 1 | S. cerevisiae deletion strains, locus YOR136W, strain idh2, hits give low values 1.02 | S. cerevisiae deletion strains, locus YOR144C, strain elg1, hits give low values 1.01 | S. cerevisiae deletion strains, locus YOR184W, strain ser1, hits give low values 1.02 | S. cerevisiae deletion strains, locus YOR231W, strain MKK1, hits give low values 1.02 | S. cerevisiae deletion strains, locus YOR316C, strain cot1, hits give low values 1.02 | S. cerevisiae deletion strains, locus YPL055C, strain LGE1, hits give low values 0.989 | S. cerevisiae deletion strains, locus YPL256C, strain CLN2, hits give low values 1.02 | S. cerevisiae deletion strains, locus YPR119W, strain clb2, hits give low values 1.01 | S. cerevisiae deletion strains, locus YPR141C, strain kar3, hits give low values 1 | S. cerevisiae deletion strains, locus YPR163C, strain tif3, hits give low values 1.02 | S. cerevisiae deletion strains, locus YPR167C, strain met16, hits give low values 1.01 | S. cerevisiae deletion strains, strain wtn01, hits give low values 1.02 | S. cerevisiae strains, strain wild type, hits give low values 0.995
